From PubChem BioAssay AID504652 (National Center for Advancing Translational Sciences (NCATS), 2011) come the findings set out here.

Out of some 360,000 compounds screened, about 11,000 (3.1%) were called active. What follows is part of a selection rich in actives, with near analogues and random picks from the rest. Unmarked numbers belong to inactive results. Cut-off read from the data, not from the text of the source: active = activity change below about -30%; inactive = the rest.
% is set by controls: 0 for no effect and ±100 for the full control effect.

Sequence of D(1A) dopamine receptor (Homo sapiens) (P21728 whole entry, looked up): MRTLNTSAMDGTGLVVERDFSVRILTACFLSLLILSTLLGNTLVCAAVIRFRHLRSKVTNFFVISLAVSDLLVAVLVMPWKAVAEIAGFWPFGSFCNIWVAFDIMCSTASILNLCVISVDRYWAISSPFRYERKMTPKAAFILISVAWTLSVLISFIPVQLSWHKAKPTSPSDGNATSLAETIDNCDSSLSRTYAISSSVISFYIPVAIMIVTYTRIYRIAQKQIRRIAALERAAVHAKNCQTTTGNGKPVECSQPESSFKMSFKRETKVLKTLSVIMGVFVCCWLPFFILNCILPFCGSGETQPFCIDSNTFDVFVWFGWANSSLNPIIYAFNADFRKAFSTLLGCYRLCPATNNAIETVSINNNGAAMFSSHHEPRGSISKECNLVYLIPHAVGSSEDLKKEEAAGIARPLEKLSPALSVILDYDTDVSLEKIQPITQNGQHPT

In this assay the target is D(1A) dopamine receptor (Homo sapiens) (UniProt P21728). Kind of assay: Antagonist of Human D 1 Dopamine Receptor: qHTS. The settings on record: HEK293 TREx D1 cells, calcium flux, dopamine EC80; at 10 µM; active compounds read low. In outline:
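Calcium flux readout: force-coupled, inducible Hek293 Trex D1 line, cells induced overnight at 30 C with tetracycline, dye-loaded 30–90 min at RT. Antagonism scored against EC80 dopamine challenge given 180 s after compound.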
For orientation: Quantitative high-throughput screening tests each substance at several concentrations.
For the compound `CCOc1ccc(NC(=O)c2cnn(-c3ccccc3)c2-n2cccc2)cc1`, the activity change, negative = inhibition was -0.471%.

As to `O=C(Cc1ccc(F)cc1)N1CCN=C1SCc1cccc([N+](=O)[O-])c1`, the activity change, negative = inhibition was -1.86%.

As for `O=C(CSc1ncc(CO)n1Cc1ccc(Cl)cc1)NCc1ccc(F)cc1`, the activity change, negative = inhibition is -8.7%.

With `NC(=O)NCCCC(=O)O`, the activity change, negative = inhibition was -51% (active).

For the compound `CCOC(=O)c1c(C)oc2ccc(N(C(=O)c3ccncc3)S(=O)(=O)c3ccc(CC)cc3)cc12`, the activity change, negative = inhibition was -12.9%.

In the case of `O=C(COc1ccc(Cl)cc1)NCc1nnc(SCC(=O)NCC2CCCO2)o1` (stereo not given), the activity change, negative = inhibition was -31.2% (active).

Turning to `Cc1ccc(Cl)cc1NC(=O)CSc1nc2ccccc2nc1Cc1ccccc1`, the activity change, negative = inhibition was 3.51%.

As to `CCc1ccc(CN(Cc2ccco2)C(=O)COc2ccc(Cl)c(C)c2)cc1`, the activity change, negative = inhibition was -3.05%.

Consider `COc1ccc(-c2cc(-c3ccc(F)cc3)nc3c2COc2ccccc2-3)cc1`, for which the activity change, negative = inhibition is 10.1%.

For `CC1=Nc2cc(C(=O)NCc3ccc(C)cc3)ccc2Sc2ccc(Cl)cc21`, the activity change, negative = inhibition was 4.46%.

On to `COc1ccccc1CNC(=O)c1ccc(CS(=O)c2ccccc2Cl)o1` (stereo not given), for which the activity change, negative = inhibition was -4.03%.

In the case of `CN(CC(=O)Nc1ccc(F)cc1)C(=O)c1ccc(-c2ccc(Cl)cc2)o1`, the activity change, negative = inhibition is -13.8%.

For `COc1cccc(CNC(=O)CN2C(=O)CCc3cc(S(=O)(=O)N4CCOCC4)ccc32)c1`, the activity change, negative = inhibition was -4.09%.

Turning to `Cc1nn(-c2ccc(N3CCCCC3)nn2)c(C)c1CCC(=O)NCc1ccccc1F`, the activity change, negative = inhibition is -7.94%.

`COc1ccc(OC)c(NC(=O)C2CCCN(S(=O)(=O)c3ccc4c(c3)CCCC(=O)N4)C2)c1` (stereo not given): the activity change, negative = inhibition is -38.1% (active).

With `Cn1c(C(=O)Nc2cccc(C(F)(F)F)c2)cc2c(=O)n3ccccc3nc21`, the activity change, negative = inhibition is -9.44%.

Take `Fc1ccccc1C(c1nnnn1Cc1ccc2c(c1)OCO2)N1CCN(Cc2ccccc2)CC1` (stereo not given): the activity change, negative = inhibition was 19.9%.

Take `S=C(NN=C1CCN(Cc2ccccc2)CC1)NC1CCCCC1`: the activity change, negative = inhibition was 2.36%.

For `CC(=O)N1c2ccc(S(=O)(=O)N3CCC(C(=O)N4CCN(c5ccccc5)CC4)CC3)cc2CC1C` (stereo not given), the activity change, negative = inhibition is -7.84%.

For `Cc1ccc(S(=O)(=O)n2nc(-c3ccc(Cl)cc3)nc2NCc2ccccc2)cc1`, the activity change, negative = inhibition was -3.44%.

For `CC(=O)N[C@@H](C)C(=O)N1CCC(n2nccc2NC(=O)CCCc2ccccc2)CC1`, the activity change, negative = inhibition was -35.7% (active).

`COc1cccc(-c2nc(S(=O)(=O)c3ccc(C)cc3)c(NCc3ccccc3)o2)c1`: the activity change, negative = inhibition was 24.7%.

On to `COc1ccc(CNC(=O)c2cc3cccc(OC)c3oc2=O)cc1`, for which the activity change, negative = inhibition is -1.99%.

`Cc1ccc(OC(=O)CSc2nnc(-c3cccs3)o2)cc1`: the activity change, negative = inhibition is -6.25%.

Regarding `Cc1ccc(C)c(NC(=O)Cn2ccn(-c3ccc(F)cc3)c(=O)c2=O)c1`, the activity change, negative = inhibition was -20%.
